Source: PubChem BioAssay (NCI)
Compounds without any hit were thinned out: in the full panel of roughly 83,000, 20% have a hit.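 Results are percent growth after 48 hours of single-concentration exposure. 100 means growth as in untreated cells, lower positive values show inhibition; negative values down to -100 show cell death.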 Active and inactive are the calls of the source. How the source made its calls: active means growth percent below 10; inactive means the rest.

Legend:
Experiment in all cases: NCI-60 one-dose screen, 48 h (100 = growth as untreated, 0 = no growth, -100 = all killed)
Conditions in all cases: 10 µM
NCI-H23 lung = system: NCI-H23 lung
NCI-H226 lung = system: NCI-H226 lung
NCI-H322M lung = system: NCI-H322M lung
HOP-62 NSCLC = system: HOP-62 NSCLC
NCI-H460 lung = system: NCI-H460 lung
NCI-H522 lung = system: NCI-H522 lung
A549/ATCC NSCLC = system: A549/ATCC NSCLC
786-0 renal = system: 786-0 renal
COLO 205 colon = system: COLO 205 colon

Measured: growth

C/C(=N\O)C1(O)CCCCC1
inactive: NCI-H23 lung 99.5% | NCI-H226 lung 97.7% | NCI-H322M lung 87.6% | HOP-62 NSCLC 106% | NCI-H460 lung 98.3% | NCI-H522 lung 92.8% | A549/ATCC NSCLC 102% | 786-0 renal 99% | COLO 205 colon 99.4%

Cc1cc(N2CCC(N3CCCC3)CC2)nc(/N=C(\N)Nc2ccc(Cl)c(Cl)c2)n1
active: NCI-H322M lung -30.6% | HOP-62 NSCLC -8.02% | NCI-H460 lung -67.8% | NCI-H522 lung -66.4% | A549/ATCC NSCLC -22.1% | 786-0 renal -54.3% | COLO 205 colon -82.3%
inactive: NCI-H23 lung 56.8% | NCI-H226 lung 84.6%

Cc1c(O)cccc1O
inactive: NCI-H23 lung 106% | NCI-H226 lung 93.4% | NCI-H322M lung 90.3% | HOP-62 NSCLC 92% | NCI-H460 lung 114% | NCI-H522 lung 73.1% | A549/ATCC NSCLC 122% | 786-0 renal 102% | COLO 205 colon 116%

COc1cc(C(=O)NC(=S)Nc2ccc3ccccc3c2)cc(OC)c1OC
inactive: NCI-H23 lung 82.5% | NCI-H226 lung 88.9% | NCI-H322M lung 101% | HOP-62 NSCLC 95.8% | NCI-H460 lung 107% | A549/ATCC NSCLC 89.7% | 786-0 renal 116% | COLO 205 colon 84.2%
active: NCI-H522 lung -23.4%

CCCC[P+](c1ccccc1)(c1ccccc1)c1ccccc1
inactive: NCI-H23 lung 44.4% | NCI-H226 lung 67% | NCI-H322M lung 95.1% | HOP-62 NSCLC 80.2% | NCI-H460 lung 53.4% | NCI-H522 lung 39.6% | A549/ATCC NSCLC 53.7% | 786-0 renal 98.9% | COLO 205 colon 32.2%

CCCCCCCCCCC(C)Br (centres undefined)
inactive: NCI-H23 lung 102% | NCI-H226 lung 101% | NCI-H322M lung 94.5% | HOP-62 NSCLC 119% | NCI-H460 lung 113% | NCI-H522 lung 104% | A549/ATCC NSCLC 97.1% | 786-0 renal 97% | COLO 205 colon 110%

CCc1ccc(/C(C#N)=C/C=C/c2ccccc2)cc1
inactive: NCI-H23 lung 33.4% | NCI-H226 lung 67.3% | NCI-H322M lung 32.7% | HOP-62 NSCLC 34.4% | NCI-H460 lung 13.7% | A549/ATCC NSCLC 28.7% | 786-0 renal 63.2%
active: NCI-H522 lung -39.4% | COLO 205 colon -15%

CCNCCCCNCCCCNCCCCNCCCCNCC
inactive: NCI-H23 lung 49.5% | NCI-H226 lung 134% | NCI-H322M lung 42.1% | HOP-62 NSCLC 113% | NCI-H460 lung 76.1% | NCI-H522 lung 87.3% | A549/ATCC NSCLC 54.4% | 786-0 renal 150% | COLO 205 colon 69.1%

Cc1cc2nc(CO)[nH]c2cc1C
inactive: NCI-H23 lung 105% | NCI-H226 lung 108% | NCI-H322M lung 113% | HOP-62 NSCLC 99.4% | NCI-H460 lung 114% | NCI-H522 lung 96.9% | A549/ATCC NSCLC 90.9% | 786-0 renal 107% | COLO 205 colon 103%

CCCNc1ccc(C2=NCCCN2)cc1
inactive: NCI-H23 lung 95.6% | NCI-H226 lung 104% | NCI-H322M lung 88.7% | HOP-62 NSCLC 94.9% | NCI-H460 lung 103% | NCI-H522 lung 94.2% | A549/ATCC NSCLC 79.2% | 786-0 renal 88.9% | COLO 205 colon 99.5%

O=C(CCl)N1CCN(C/C=C/c2ccccc2)CC1
active: NCI-H522 lung -80.4%
inactive: NCI-H23 lung 101% | NCI-H226 lung 79.8% | NCI-H322M lung 109% | HOP-62 NSCLC 97.2% | NCI-H460 lung 98.1% | A549/ATCC NSCLC 108% | 786-0 renal 101% | COLO 205 colon 108%

CCOC(=O)Nc1cc2c(c(N)n1)N=C(c1ccccc1)CO2
active: NCI-H460 lung 8.86% | NCI-H522 lung -13.9% | COLO 205 colon 6.19%
inactive: NCI-H23 lung 34.8% | NCI-H226 lung 39.6% | NCI-H322M lung 15.3% | HOP-62 NSCLC 50% | A549/ATCC NSCLC 23.3% | 786-0 renal 39.1%

CC1CCC2C(C)(C)C3CC12CC1OC13C (centres undefined)
inactive: NCI-H23 lung 107% | NCI-H226 lung 99.1% | NCI-H322M lung 117% | HOP-62 NSCLC 109% | NCI-H460 lung 100% | NCI-H522 lung 91.7% | A549/ATCC NSCLC 110% | 786-0 renal 98% | COLO 205 colon 109%

CC1=C(/C=C/C(C)=C/C=C/C(C)=C/CO)C(C)(C)CCC1
inactive: NCI-H23 lung 102% | NCI-H226 lung 104% | NCI-H322M lung 105% | HOP-62 NSCLC 104% | NCI-H460 lung 117% | NCI-H522 lung 105% | A549/ATCC NSCLC 102% | 786-0 renal 103% | COLO 205 colon 110%

C=CCNC(=O)c1ccc(OC)cc1
active: NCI-H522 lung -12.1%
inactive: NCI-H23 lung 99.5% | NCI-H226 lung 99.4% | NCI-H322M lung 98.5% | HOP-62 NSCLC 109% | NCI-H460 lung 114% | A549/ATCC NSCLC 50.4% | 786-0 renal 107% | COLO 205 colon 109%

COc1cc(-c2ccc(NC(=O)NC3CC3)c(OC)c2)ccc1NC(=O)NC1CC1
active: NCI-H522 lung -10.3%
inactive: NCI-H23 lung 98.3% | NCI-H226 lung 102% | NCI-H322M lung 110% | HOP-62 NSCLC 101% | NCI-H460 lung 16.2% | A549/ATCC NSCLC 26.8% | 786-0 renal 74% | COLO 205 colon 103%
